# Screening results as filed in PubChem BioAssay.
# VDR inh = Inhibitors of the vitamin D receptor (VDR): qHTS; Potency, µM, usual class: inhibitors; VDR-SRC2-3 peptide fluorescence polarization, 2 h; Vitamin D3 receptor (Homo sapiens), P11473; 0.93% of 400,000 active
# Target sequence (P11473 whole entry, looked up): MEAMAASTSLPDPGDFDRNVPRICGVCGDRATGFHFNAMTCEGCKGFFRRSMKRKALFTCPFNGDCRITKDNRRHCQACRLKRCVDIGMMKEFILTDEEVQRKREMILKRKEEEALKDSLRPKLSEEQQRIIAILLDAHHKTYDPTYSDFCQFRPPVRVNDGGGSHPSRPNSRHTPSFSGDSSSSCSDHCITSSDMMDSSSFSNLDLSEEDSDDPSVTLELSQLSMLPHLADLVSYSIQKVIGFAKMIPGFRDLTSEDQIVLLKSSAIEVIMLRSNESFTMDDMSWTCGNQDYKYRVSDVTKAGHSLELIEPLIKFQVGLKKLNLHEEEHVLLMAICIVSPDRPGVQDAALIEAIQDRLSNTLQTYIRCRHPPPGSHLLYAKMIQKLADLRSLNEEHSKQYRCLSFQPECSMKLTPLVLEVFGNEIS
#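 Compounds are added to VDR with labelled SRC2-3 coactivator peptide and held 2 h at room temperature. Inhibition of the VDR–peptide interaction is then read as a change in fluorescence polarization.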
# GALK inhibitor = qHTS Assay for Inhibitors of Human Galactokinase (GALK). P51570. Potency, µM (doses to about 57.5 µM), hits mostly inhibitors. Purified GALK, Kinase-Glo residual ATP luminescence. 0.007% of 270,000 active. AID 1868, 2009
#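 Luminescence from leftover ATP (Ultra-Glo luciferase/luciferin) served as read-out after a 1 h room-temperature reaction of 5 nM GALK with 35 uM ATP and 100 uM galactose.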
# USP1-UAF1 inh = Inhibitors of USP1/UAF1: Primary Screen. recombinant USP1/UAF1, Ub-Rhodamine cleavage fluorescence. Potency, µM (top dose mostly 57.1 µM), usual class: inhibitors. 0.23% of 390,000 active. AID 743255, 2014; further: nearly all actives have a fitted effect of over 60% in size
#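 USP1/UAF1 complex (1 nM) preincubated 15 min at room temperature with compound, then Ub-Rho substrate (150 nM final) added. Kinetic fluorescence at 480/540 nm over 6 reads at 60 s intervals; 50 mM HEPES pH 7.8, 0.5 mM EDTA, 0.1 mg/ml BSA, 1 mM TCEP, 0.01% Tween-20.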
# FBPA coupling cs = qHTS Assay for Inhibitors of Fructose-1,6-bisphosphate Aldolase from Giardia Lamblia: Coupling assay counterscreen; 0.67% of 290,000 active; coupling enzyme system counterscreen, AmpLite Red fluorescence; activity change, negative = inhibition, % at 58.2 µM, hits read low; AID 2472, 2010; in the data active means activity change below about -30%
#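 Counterscreen of the coupled detection system alone, without aldolase: glyceraldehyde-3-phosphate coupling enzymes plus AmpLite Red readout. Compounds at 57.5 uM final, 10 min RT preincubation, 20 min RT reaction, fluorescence 525/598 nm.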
# PLK1 PBD block = qHTS for Inhibitors of PLK1-PDB (polo-like kinase 1 - polo-box domain): Primary Screen | 2.8% of 360,000 active | Serine/threonine-protein kinase PLK1 (Homo sapiens), P53350 | AID 720504, 2013 | Plk1 PBD binding of FITC phosphopeptide, fluorescence polarization | Potency, µM, most hits filed as inhibitors; further: series mostly up to about 57 µM; nearly all actives have a fitted effect of over 65% in size
# USP2a block = qHTS Assay for Inhibitors of Ubiquitin-specific Protease USP2a Using CHOP2 as the Reporter. 0.01% of 330,000 active. AID 463254, 2010. Potency, µM (titrated, usually from 38.3 µM), hits mostly inhibitors. Ubiquitin carboxyl-terminal hydrolase 2 (Homo sapiens), O75604. USP2 core, Ub-CHOP2 coupled fluorogenic reporter, 485/531
#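 Deubiquitinase activity read as fluorescence (485/531 nm) after Ub-CHOP2 cleavage activates the enterokinase reporter on its substrate; USP2 core 10nM, Ub-CHOP2 and substrate 25nM each, 30min compound preincubation then 60min RT; data normalized to NEM, curves fitted.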
# Hits are given with their value; . = inactive; ? = inconclusive; / = no result shown. Compounds with a hit are over-represented: about 3.2% of the library has one in this group of screens. Unless noted, the call rests on the fitted dose curve; in most records, active means well fitted curve in the direction sought with a large enough effect; inconclusive means small, poorly fitted or top-dose-only effect, or another doubt; inactive means no such curve, though single readings can be large; an effect the other way counts as inactive or inconclusive.
SMILES,VDR inh,GALK inhibitor,USP1-UAF1 inh,FBPA coupling cs,PLK1 PBD block,USP2a block
CC(=O)Oc1ccc(/C=C2/C(=O)N(c3ccccc3)N=C2C)cc1,?,.,.,.,2.12µM,.
COC(=O)C1=C(C)N(Cc2ccc(C)cc2)C(=O)/C1=C\c1cc(OC)c(OC)c(OC)c1,50µM,.,.,.,.,.
Fc1ccc(NC(=S)Nc2ccc3nccnc3c2)cc1,?,.,.,.,.,.
O=c1nc(/C=C/c2ccccc2C(F)(F)F)cc(C(F)(F)F)[nH]1,32µM,.,.,.,.,.
C[C@@H](C(=O)N[C@@H](Cc1c[nH]c2ccccc12)C(=O)O)n1nnc2ccccc2c1=O,.,.,.,.,30µM,.
COc1ccc(NC(=S)N(CCCN2CCN(C)CC2)Cc2cccs2)cc1,.,.,.,.,.,.
Cc1cc(C)cc(N2C(=O)C3CCCN3C2=S)c1 (centres undefined),.,.,.,.,?,.
Cc1ccc(N(C(=O)Cc2cccs2)C(C(=O)NC2CCCCC2)c2ccccn2)cc1C (centres undefined),.,.,.,.,.,.
OC(CN1CCN(C(c2ccccc2)c2ccccc2)CC1)c1ccc(Br)cc1 (centres undefined),.,.,.,.,.,.
CCOc1ccc(/C(CCC(=O)O)=N/NC(=S)NCCc2ccccc2)cc1,.,.,.,.,?,.
Oc1ccc(N=Nc2c(O)ccc3ccccc23)cc1,.,.,.,.,.,.
CCCN(CCC)C(=O)c1cc([N+](=O)[O-])cc2c1-c1ccc([N+](=O)[O-])cc1C2=C(C#N)C#N,40µM,.,?,-32,?,.
O=C(O)COc1ccc2c(c1)O/C(=C\c1ccco1)C2=O,.,/,.,.,24µM,.
CCc1ccccc1NC1=NCC(=O)N1Cc1ccc2c(c1)OCO2,.,.,.,.,30µM,.
CCN(CC)CCNC(=O)CSc1nc2nc(C)c(Cc3ccccc3)c(C)n2n1,.,/,.,/,/,/
CCOC(=O)CNC(=O)CSc1ncnc2c1cnn2-c1ccc(Cl)cc1,.,.,.,.,24µM,.
CCOc1ccc(/C=C/C(=O)c2ccccc2)cc1,?,.,?,.,.,.
CCN(CC)c1ccc(/C=C2/C(=O)ON=C2C)cc1,?,.,.,.,?,.
Oc1ccccc1C(=S)N1CCN(C(=S)c2ccccc2O)CC1,.,.,.,.,23.8µM,.
Cc1ccccc1-c1ccc2ncnc(N3CCN(C)CC3)c2c1,.,/,/,.,/,/
Cc1ccc(C(=O)N/N=C/c2ccc(-c3ccccc3[N+](=O)[O-])o2)cn1,?,.,.,-61,.,.
Cc1cc(C)n2nc(C(=O)NCc3ccccc3)nc2n1,.,.,.,.,.,.
CCCc1cc(C(=O)Cc2ccc(C(=O)OCC)o2)c(O)cc1O,.,.,.,.,.,.
COc1ccccc1-c1cccc([C@@H]2C[C@H]3[C@H](CON3C)CN2S(=O)(=O)c2ccccc2C)c1,.,/,.,/,.,/
COc1cc(OC)c2c(O)c3c(c(-c4c5c(c(O)c6c(OC)cc(OC)cc46)CO[C@@H](C)[C@H]5O)c2c1)[C@H](O)[C@H](C)OC3,.,.,?,.,21µM,.
N#C/C(=N\Nc1cccc([N+](=O)[O-])c1)C(=O)c1ccc(Br)cc1,.,.,.,.,29.9µM,.
NC(=O)NC(=O)CC1S/C(=N/N=C/c2ccccc2)NC1=O (centres undefined),.,.,.,.,.,.
COc1ccc(S(=O)(=O)N2CCOC23CCN(S(=O)(=O)c2ccc(F)cc2C)CC3)cc1,.,/,.,/,.,.
COCCCNC(=S)Nc1cccc2ncccc12,.,.,.,-33.1,26.7µM,.
